From PubChem
Gal4-VP16 FLuc = counter-screen for ROR gamma inhibitors: Gal4-VP16 reporter. Drosophila S2 Gal4-VP16 UAS-luciferase, luminescence, 20 h. Potency, µM (highest dose often 53.6 µM), inactives show at the highest dose activity, negative = inhibition, hits mostly inhibitors. actives 3.5% (n = 310,000);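 also: Gal4-VP16 expression switched on by copper sulfate through the metallothionein promoter; potency is read from the fitted curve at half-maximal effect; % is scaled to controls: 0 for no effect and ±100 for the full control effect; nearly all actives have a fitted effect of over 50% in size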
p53 reactivation = mutant p53 re-activation in reporter cells. H1299 p53-A138V BP100-luciferase reporter, luminescence, 24 h. Potency, µM (doses to about 92.2 µM), for the others: top-dose activity change, positive = activation, hits mostly activators. actives 0.063% (n = 320,000); also: potency is read from the fitted curve at half-maximal effect; % of control where 0% means no effect; nearly all actives have a fitted effect of over 45% in size
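H1299 (p53-null), stable ts p53-A138V + BP100-Luc; 1000 cells/well, Opti-MEM/10% FBS; cpd 4 pt, 1:5; 24 h, 37 deg C, 5% CO2; detection reagent 10 min RT; luminescence.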
CtBP-E1A inh = blocks the CtBP interaction with E1A. AlphaScreen GST-E1A/His-CtBP binding, 1536-well; stronger effect = lower value. activity change, % (concentration not given with the values). actives 0.49% (n = 340,000). AID 651724; in the data active = activity change below about -65%; inconclusive = mostly about -30% to -63%; also: % is scaled to controls: 0 for no effect and ±100 for the full control effect
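AlphaScreen with 125 nM GST-E1A and 125 nM His-CtBP (5X stocks) in Tris pH 8.0, 300 mM NaCl, BSA, Tween 20, TCEP. Compounds preincubated 2 h at 37 deg C, then glutathione donor/nickel acceptor beads added for 1 h at 37 deg C in dark.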
Six1-Eya2 inh = inhibitors of human Six1/Eya2 interaction. AlphaScreen GST-Six1/His-Eya2 binding, biochemical; stronger effect = lower value. activity change, % (test concentration not listed). Q15475+O00167. actives 0.56% (n = 360,000); in the data active = activity change below about -65%; inconclusive = mostly about -30% to -63%; also: % is scaled to controls: 0 for no effect and ±100 for the full control effect
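GST-Six1 + His-Eya2 (5X stock: 250/500 nM); Tris pH 8.0, 300 mM NaCl, 0.05% BSA, 0.02% Tween 20; GSH donor/Ni acceptor beads; 1 h 37 °C dark; AlphaScreen readout.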
RORgamma inh = inhibitors of mouse ROR gamma transcriptional activity; P51450; Drosophila S2 Gal4-RORgamma UAS-luciferase reporter, 20 h; Potency, µM (series often up to 53.6 µM), inactives show at the highest dose activity change, negative = inhibition, usual class: inhibitors; actives 5.4% (n = 310,000); AID 2551; also: potency is read from the fitted curve at half-maximal effect; % is scaled to controls: 0 for no effect and ±100 for the full control effect; nearly all actives have a fitted effect of over 60% in size
Target sequence (P51450 whole entry, looked up, the tested form may be a part): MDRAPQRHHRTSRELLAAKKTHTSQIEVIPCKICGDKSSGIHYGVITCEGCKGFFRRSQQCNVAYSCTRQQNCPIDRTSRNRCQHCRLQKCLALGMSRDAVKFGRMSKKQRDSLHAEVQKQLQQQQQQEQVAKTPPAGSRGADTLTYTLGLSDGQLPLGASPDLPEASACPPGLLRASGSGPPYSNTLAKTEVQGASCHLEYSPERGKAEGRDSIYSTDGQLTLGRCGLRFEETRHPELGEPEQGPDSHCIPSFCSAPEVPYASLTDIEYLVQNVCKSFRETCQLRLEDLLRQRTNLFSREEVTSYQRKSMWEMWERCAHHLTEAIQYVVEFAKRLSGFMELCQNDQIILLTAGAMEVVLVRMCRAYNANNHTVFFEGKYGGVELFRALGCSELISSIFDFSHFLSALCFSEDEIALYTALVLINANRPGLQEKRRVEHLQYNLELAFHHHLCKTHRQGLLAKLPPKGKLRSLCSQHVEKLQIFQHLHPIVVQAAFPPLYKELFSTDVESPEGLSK
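Compounds are pin-transferred onto Drosophila Schneider cells expressing a copper-inducible Gal4–ROR gamma transactivation domain fusion. After 1 hr, copper sulfate is added to 700 uM final; luciferase is read 20 hr later.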
* marks the source's active call; other numbers are inactive results. In the library only some 5.4% were active in any assay of this set; here they are far more common. Unless noted, calls follow the shape of the dose curve; as a rule, active = well fitted curve in the direction sought with a large enough effect; inconclusive = small, poorly fitted or top-dose-only effect, or another doubt; inactive = no such curve, though single readings can be large; an effect the other way counts as inactive or inconclusive.

`COc1ccc(-c2[nH]ncc2Oc2ccccc2OC)c(O)c1` gave Gal4-VP16 FLuc inconclusive, p53 reactivation 0%, CtBP-E1A inh -10, Six1-Eya2 inh -3 and RORgamma inh 11µM*.
`CC(C)CC(=O)NC(c1cccs1)c1ccc2cccnc2c1O` (configuration not stated) gave Gal4-VP16 FLuc -13%, p53 reactivation -2%, CtBP-E1A inh -88*, Six1-Eya2 inh -81* and RORgamma inh 1%.
`Cc1cccc(NC(=S)NNC(=O)CCn2nc(C)c([N+](=O)[O-])c2C)c1` gave Gal4-VP16 FLuc 0%, p53 reactivation -8%, CtBP-E1A inh -1, Six1-Eya2 inh 2 and RORgamma inh 1.8µM*.
`NC(=O)c1ccsc1NC(=O)COC(=O)[C@@H]1CCCN1C(=O)c1cccs1` gave CtBP-E1A inh -2 and Six1-Eya2 inh 1.
`Cc1nc2ccccc2n1CCCOc1ccccc1` gave Gal4-VP16 FLuc inconclusive, p53 reactivation 28%, CtBP-E1A inh -1, Six1-Eya2 inh 8 and RORgamma inh inconclusive.
For Cc1nc2nc(SCC(=O)c3ccc([N+](=O)[O-])cc3)[nH]c2cc1Br the results were Gal4-VP16 FLuc inconclusive, p53 reactivation 6%, CtBP-E1A inh 4, Six1-Eya2 inh 0 and RORgamma inh 2.5µM*.
`COc1ccc2nc(C)cc(N3CCN(c4ccccc4)CC3)c2c1` gave Gal4-VP16 FLuc -14%, p53 reactivation -4%, CtBP-E1A inh -17, Six1-Eya2 inh -19 and RORgamma inh 14µM*.
For CCOC(=O)/C=C/c1cnn(-c2ccccc2)c1 the results were Gal4-VP16 FLuc inconclusive, p53 reactivation 25%, CtBP-E1A inh 12, Six1-Eya2 inh 3 and RORgamma inh inconclusive.
For CCOC(=O)C1(C)CCN1C(=O)c1csnn1 (configuration not stated) the results were CtBP-E1A inh 4 and Six1-Eya2 inh 0.
For O=C(C1CCN(c2ncnc3c2sc2cccc(F)c23)CC1)N1CCOCC1 the results were Gal4-VP16 FLuc -27%, p53 reactivation -5%, CtBP-E1A inh -2, Six1-Eya2 inh -7 and RORgamma inh -6%.
Screening Cc1cccc(C(=O)NNC(=O)c2ccccc2)c1 returned Gal4-VP16 FLuc 4%, p53 reactivation inconclusive, CtBP-E1A inh 11, Six1-Eya2 inh 7 and RORgamma inh 16%.
Screening Cc1ccc(C2CC2c2n[nH]c(=S)n2-c2cccc(Cl)c2)cc1 (configuration not stated) returned Gal4-VP16 FLuc 7.1µM*, p53 reactivation 1%, CtBP-E1A inh 6, Six1-Eya2 inh 1 and RORgamma inh 2.5µM*.
O=C(CCCSc1nc2ccccc2[nH]1)Nc1nnc(-c2ccccc2)o1 was read as Gal4-VP16 FLuc -22%, p53 reactivation 3%, CtBP-E1A inh inconclusive, Six1-Eya2 inh inconclusive and RORgamma inh 13µM*.
C=CCn1c(=NC(=O)CC)n(C)c2ccccc21 was read as Gal4-VP16 FLuc -7%, p53 reactivation -2%, CtBP-E1A inh 4, Six1-Eya2 inh 10 and RORgamma inh -12%.
For CCN(CC)c1ccc(/C=N/NC(=O)c2ccoc2C)cc1 the results were Gal4-VP16 FLuc inconclusive, p53 reactivation 2%, CtBP-E1A inh -3, Six1-Eya2 inh -5 and RORgamma inh 20µM*.
CCn1c(Cc2ccc(OC)cc2)nc2ccccc21 was read as Gal4-VP16 FLuc 35µM*, p53 reactivation -21%, CtBP-E1A inh -15, Six1-Eya2 inh 9 and RORgamma inh 11µM*.
O=C(COc1cccnc1[N+](=O)[O-])Nc1ccc(Cl)c(S(=O)(=O)N2CCOCC2)c1 was read as Gal4-VP16 FLuc 8%, p53 reactivation -3%, CtBP-E1A inh -3, Six1-Eya2 inh 2 and RORgamma inh 17%.
For COCCNC(=S)N1CCc2cc(OC)c(OC)cc2C1c1cccs1 (configuration not stated) the results were Gal4-VP16 FLuc -16%, p53 reactivation 26%, CtBP-E1A inh 5, Six1-Eya2 inh -3 and RORgamma inh -1%.
O=[N+]([O-])c1cc(/C=N/NC(=S)Nc2ccccc2Cl)ccc1Cl was read as Gal4-VP16 FLuc 3.5µM*, p53 reactivation 5%, CtBP-E1A inh -1, Six1-Eya2 inh -7 and RORgamma inh 3.2µM*.
Screening Cc1cc(-c2csc3nc[nH]c(=S)c23)cc(C)c1C returned Gal4-VP16 FLuc 0.56µM*, p53 reactivation -4%, CtBP-E1A inh 3, Six1-Eya2 inh -10 and RORgamma inh 0.32µM*.
For O=C(Nc1nccs1)c1cc(-c2ccco2)nc2ccccc12 the results were Gal4-VP16 FLuc 7%, p53 reactivation -3%, CtBP-E1A inh inconclusive, Six1-Eya2 inh inconclusive and RORgamma inh -27%.
Screening Cc1cccc(C(=O)NNC(=O)c2cccc(C)c2)c1 returned Gal4-VP16 FLuc 6%, p53 reactivation 13%, CtBP-E1A inh 0, Six1-Eya2 inh 7 and RORgamma inh 21%.
Screening CC(=O)N[C@@H](CCC(=O)O)C(=O)O returned Gal4-VP16 FLuc -1% and RORgamma inh 7%.
`O=C(Oc1ccnc2cc(Cl)ccc12)N1CCCCCC1` gave Gal4-VP16 FLuc 13µM*, p53 reactivation -5%, CtBP-E1A inh 37, Six1-Eya2 inh 3 and RORgamma inh 4%.
Screening COc1ccc(Cn2c(O)c(/C=N/NC(=O)c3cccnc3)c3ccccc3c2=O)cc1 returned Gal4-VP16 FLuc 0%, p53 reactivation 8%, CtBP-E1A inh -8, Six1-Eya2 inh -8 and RORgamma inh 6.3µM*.
O=C1CSC(=S)N1/N=C/c1ccc(O)c(O)c1O was read as Gal4-VP16 FLuc -13%, p53 reactivation 6%, CtBP-E1A inh -94*, Six1-Eya2 inh -91* and RORgamma inh -16%.
Screening N/C(=N\OC(=O)c1ccc(Cl)cc1Cl)c1ccc(Cl)cc1 returned Gal4-VP16 FLuc -10%, p53 reactivation 20%, CtBP-E1A inh 1, Six1-Eya2 inh 8 and RORgamma inh 1%.
CC(=O)N1CCN(C(=S)NC(=O)C23CC4CC(CC(C4)C2)C3)CC1 was read as Gal4-VP16 FLuc -21%, p53 reactivation 0%, CtBP-E1A inh -4, Six1-Eya2 inh 9 and RORgamma inh 14µM*.
`COc1ccnc(CSC(N)=Nc2ccc(F)cc2)c1` gave Gal4-VP16 FLuc inconclusive, p53 reactivation inconclusive, CtBP-E1A inh inconclusive, Six1-Eya2 inh inconclusive and RORgamma inh 10µM*.
For CCOC(=O)C1=C(O)C(=O)N(C2CCCCC2)C1 the results were Gal4-VP16 FLuc -4%, p53 reactivation -4%, CtBP-E1A inh 1, Six1-Eya2 inh -14 and RORgamma inh -34%.
Screening Cc1ccc(NC(=O)CCN2CCN(C/C=C/c3ccccc3)CC2)cc1C returned Gal4-VP16 FLuc -19%, p53 reactivation -8%, CtBP-E1A inh -1, Six1-Eya2 inh -1 and RORgamma inh 18%.
